Screens as filed in PubChem BioAssay.
Rows were chosen to be rich in hits. Some 4% of all compounds tested hit in one or more screens of this group.
Peg3 prom inh – Peg3 promoter-driven luciferase inhibitors, primary screen, cell-based, HeLa, luciferase luminescence. hit rate 1.7% among 360,000. inhibition, % at 20 µM. HeLa PEG-Prom luciferase reporter, overnight;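 active = inhibition of at least 50% at 20 µM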
CF NFkB block – inhibitors of PAF-induced NF-kB signaling, primary screen, cell-based, GFP fluorescence, uHTS | KKLEB NF-kB-GFP reporter, GFP fluorescence overnight | hit rate 0.86% among 360,000 | inhibition, % at 5 µM;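 active = at least 50% inhibition at 5 µM, scaled per plate between neutral and stimulator controls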;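 also: PAF is a Pseudomonas aeruginosa culture filtrate used as stimulus; plate controls were PAF-stimulated DMSO wells for no effect and unstimulated DMSO wells for full effect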
HIF-2a block – HIF-2a reporter inhibitors, primary screen, luminescence, 786-0 RCC cells; hit rate 0.72% among 360,000; 786-0 RCC cells HIF-2a reporter, luciferase luminescence, overnight; inhibition, % at 18.8 µM;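 active = inhibition of the luminescence signal of 40% or more relative to plate controls, in a single-dose primary screen at 18.75 µM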
TWEAK-Fn14 inh – inhibitors of TWEAK-Fn14 signaling, primary screen, luciferase reporter cells, uHTS. hit rate 2% among 360,000. TWEAK-stimulated Fn14 reporter cells, luciferase luminescence, 8 h. inhibition, % at 10 µM; in the data active = inhibition above about 50%
KKLEB cytotox – cytotoxicity in KKLEB CF airway cells, primary screen, cytotoxicity control for CF NF-kB inhibitor project, cell-based, uHTS, fluorescence assay plates; hit rate 0.36% among 360,000; KKLEB CF airway cells viability, ATPlite luminescence, overnight; hits give low values; cells stimulated with P. aeruginosa culture filtrate; activity change (cytotoxicity), % at 5 µM; AID 602141, 2011;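 active = corrected activity change at or below -50% at 5 µM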
TROY signal inh – inhibitors of TROY-driven NF-kB signaling, primary screen, Q293 LMP1-TROYcd cells, NF-kB luciferase, uHTS | Q293 LMP1-TROYcd NF-kB luciferase reporter, 4 h | hit rate 0.98% among 360,000 | inhibition, % at 10 µM;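 active = compounds whose plate-normalised and pattern-corrected inhibition of the luciferase reporter signal at the single screening dose is 50% or more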
* hit, by the source's call.

Results for COc1ccc(-n2c(=O)c(CCC(=O)N(C)Cc3ccccc3C)nc3ccccc32)cc1 ?
Peg3 prom inh: 18.9; CF NFkB block: -2.5; HIF-2a block: 22.2; TWEAK-Fn14 inh: 0.4; KKLEB cytotox: 1.4; TROY signal inh: 22.6

Results for CCCn1c(C)cc(C(=O)Cn2nnc3ccccc3c2=O)c1C ?
Peg3 prom inh: -264.6; CF NFkB block: -11.9; HIF-2a block: -211.3; TWEAK-Fn14 inh: 33.0; KKLEB cytotox: -4.7; TROY signal inh: 17.3

Results for OC(CNc1ccnc2cc(Cl)ccc12)CNC1CCCCC1 (configuration not stated) ?
Peg3 prom inh: 99.6*; CF NFkB block: -6.8; HIF-2a block: -29.8; TWEAK-Fn14 inh: -75.9; KKLEB cytotox: -3.5; TROY signal inh: -6.0

Results for Cc1ccc(Nc2nc(N)c3ccccc3n2)cc1Cl ?
Peg3 prom inh: -87.4; CF NFkB block: 0.8; HIF-2a block: -106.5; TWEAK-Fn14 inh: 68.0*; KKLEB cytotox: -46.2; TROY signal inh: 16.2

How did COc1cc(C(=O)c2nccc3cc(OC)c(OC)cc23)c([N+](=O)[O-])cc1OC do in these assays?
Peg3 prom inh: -5.8; CF NFkB block: 85.5*; HIF-2a block: 19.4; TWEAK-Fn14 inh: -28.2; KKLEB cytotox: -34.1; TROY signal inh: 18.9

How did c1ccc2nc(-c3nc4ccccc4[nH]3)ccc2c1 do in these assays?
Peg3 prom inh: -23.8; CF NFkB block: -13.6; HIF-2a block: -4.1; TWEAK-Fn14 inh: 82.2*; KKLEB cytotox: 0.5; TROY signal inh: 48.7

What do the screens show for `N#C/C(=C\c1ccc(O)c(O)c1)C(=O)c1ccc(O)c(O)c1`?
Peg3 prom inh: 2.1; CF NFkB block: -4.4; HIF-2a block: 2.9; TWEAK-Fn14 inh: 62.9*; KKLEB cytotox: 7.3; TROY signal inh: 15.6

How did CC(=O)c1cccc(NC(=O)c2ccc3c(c2)CCN3S(=O)(=O)c2ccccc2)c1 do in these assays?
Peg3 prom inh: 8.0; CF NFkB block: -19.0; HIF-2a block: -9.6; TWEAK-Fn14 inh: 73.8*; KKLEB cytotox: -22.0; TROY signal inh: 49.5

How did O=C(OCCN1C(=O)c2cccc3c(N4CCOCC4)ccc(c23)C1=O)c1ccccc1Cl do in these assays?
Peg3 prom inh: 34.9; CF NFkB block: 10.3; HIF-2a block: 2.8; TWEAK-Fn14 inh: 104.1*; KKLEB cytotox: -5.2; TROY signal inh: 73.4*

What do the screens show for `CC1=C(C(=O)OCC(C)C)C(c2ccccc2Cl)NC(=O)N1C` (configuration not stated)?
Peg3 prom inh: -0.8; CF NFkB block: 0.9; HIF-2a block: -23.6; TWEAK-Fn14 inh: -23.8; KKLEB cytotox: -4.0; TROY signal inh: -11.0

What do the screens show for `CC[C@H](C)Cc1cn([C@@H](CCCN=C(NC(=O)OC(C)(C)C)NC(=O)OC(C)(C)C)C(=O)NCCCCCCCCCCC(=O)N2CCN(C(=O)OC(C)(C)C)CC2)nn1`?
Peg3 prom inh: 54.5*; CF NFkB block: 10.6; HIF-2a block: 1.2; TWEAK-Fn14 inh: 59.9*; KKLEB cytotox: -2.1; TROY signal inh: 81.0*

How did CSc1ccccc1C(=O)N1CCc2ccc(NC(=O)c3ccccn3)cc2C1 do in these assays?
Peg3 prom inh: -216.0; CF NFkB block: -1.8; HIF-2a block: -163.6; TWEAK-Fn14 inh: 60.5*; KKLEB cytotox: -7.8; TROY signal inh: 74.0*

What do the screens show for `O=C(CSCc1cccc(Br)c1)NC1CC1`?
Peg3 prom inh: -8.2; CF NFkB block: 11.2; HIF-2a block: -7.7; TWEAK-Fn14 inh: -7.6; KKLEB cytotox: 1.7; TROY signal inh: -13.4

What do the screens show for `CN(C)c1ccc(C=c2c3cc([N+](=O)[O-])ccc3n3c2cc(-c2ccccc2)[n+]3C)cc1`?
Peg3 prom inh: 105.8*; CF NFkB block: -30.1; HIF-2a block: 74.6*; TWEAK-Fn14 inh: 75.9*; KKLEB cytotox: -52.3*; TROY signal inh: 43.1

How did Cc1nn(-c2ncc(C(F)(F)F)cc2Cl)c(=O)n1-c1c(F)cccc1F do in these assays?
Peg3 prom inh: 2.2; CF NFkB block: 13.2; HIF-2a block: 5.0; TWEAK-Fn14 inh: -9.3; KKLEB cytotox: -4.2; TROY signal inh: -13.7

What do the screens show for `CCOc1ccc2nc(N3C(=O)CNC3=S)sc2c1`?
Peg3 prom inh: -158.2; CF NFkB block: -0.4; HIF-2a block: -147.2; TWEAK-Fn14 inh: -10.8; KKLEB cytotox: 13.2; TROY signal inh: 45.0

What do the screens show for `C/C(=N\OCc1ccc(C#N)cc1)c1ccccc1`?
Peg3 prom inh: -284.5; CF NFkB block: -21.3; HIF-2a block: -331.4; TWEAK-Fn14 inh: -26.3; KKLEB cytotox: 15.9; TROY signal inh: -127.3

Results for Cc1cccc(N2CCN(C(=O)c3ccc(CS(=O)(=O)c4ccccc4C)o3)CC2C)c1 (configuration not stated) ?
Peg3 prom inh: 52.1*; CF NFkB block: 53.1*; HIF-2a block: 20.4; TWEAK-Fn14 inh: 36.0; KKLEB cytotox: -11.3; TROY signal inh: 42.6

How did NCCOc1ccccc1-c1ccccc1 do in these assays?
Peg3 prom inh: -1.3; CF NFkB block: 2.2; HIF-2a block: 18.4; TWEAK-Fn14 inh: 24.6; KKLEB cytotox: 3.6; TROY signal inh: 0.5

What do the screens show for `COCCCNC(=O)c1ccc2c(=O)n(Cc3ccc(Cl)cc3)c(=S)[nH]c2c1`?
Peg3 prom inh: 9.1; CF NFkB block: -1.6; HIF-2a block: -5.0; TWEAK-Fn14 inh: -28.6; KKLEB cytotox: -2.4; TROY signal inh: -32.2

How did Cc1ccc(C(=O)COc2ncnc3cc(Cl)ccc23)cc1 do in these assays?
Peg3 prom inh: -126.3; CF NFkB block: 6.5; HIF-2a block: -109.3; TWEAK-Fn14 inh: -10.7; KKLEB cytotox: -20.8; TROY signal inh: -78.8

Results for COc1ccc(CN2C(=O)c3ccccc3C2c2nnnn2C(C)C)cc1OC (configuration not stated) ?
HIF-2a block: 2.5; TWEAK-Fn14 inh: 12.8; TROY signal inh: -2.6

How did Cc1ccc(OCC(=O)NNC(=O)Cn2nnc(-c3ccccc3)n2)cc1 do in these assays?
Peg3 prom inh: -1.6; CF NFkB block: -15.2; HIF-2a block: 12.8; TWEAK-Fn14 inh: -35.7; KKLEB cytotox: 3.7; TROY signal inh: 21.4

Results for COc1cc(OC)c(N(C)S(=O)(=O)c2cccc(C(=O)Nc3nccs3)c2)cc1Cl ?
Peg3 prom inh: 51.1*; CF NFkB block: -14.0; HIF-2a block: 22.4; TWEAK-Fn14 inh: 30.8; KKLEB cytotox: 11.9; TROY signal inh: 39.2
